From PubChem BioAssay
Calls of active or inactive are those of the source.

Legend:
[1] = A549 cell viability effects, profiling panel, calcein-AM fluorescence, 48 h, basal (AID 1162); conditions: higher = more signal
[2] = adipocyte viability effects, profiling panel, cell-based, 3T3-L1 adipocytes, calcein-AM fluorescence, 48 h, basal (AID 1163); conditions: 3T3-L1 adipocytes viability, higher = more signal
[3] = HepG2 cell viability effects, profiling panel, calcein-AM fluorescence, 48 h, basal (AID 1164); conditions: higher = more signal
[4] = MM1S cell viability effects, profiling panel, calcein-AM fluorescence, 48 h, basal (AID 1165); conditions: higher = more signal;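 note: viability of MM1S multiple myeloma cells under basal unstimulated conditions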
[5] = basal RPMI8226 viability, no added stimulus, profiling panel, cell-based, calcein-AM fluorescence, 48 h, PK04 Diversity Set (AID 1166); conditions: RPMI8226 myeloma viability, higher = more signal;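 note: cells grown under basal conditions without added stimulus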
[6] = basal HepG2 mitochondrial membrane potential changes, profiling panel, cell-based, JC-1 fluorescence, 24 h, 100 nL compound (AID 1167); conditions: higher = more signal
[7] = basal 3T3-L1 adipocyte mitochondrial potential changes, profiling panel, cell-based, JC-1 fluorescence, 3T3-L1 adipocytes, 24 h, 100 nL compound (AID 1168); conditions: JC-1 mitochondrial fluorescence, higher = more signal, called active from +8 up or from −8 down
[8] = basal RPMI8226 mitochondrial membrane potential changes, profiling panel, cell-based, JC-1 fluorescence, 24 h, 100 nL compound (AID 1169); conditions: RPMI8226 myeloma, JC-1 mitochondrial potential fluorescence, higher = more signal
[9] = basal MM1S mitochondrial membrane potential changes, profiling panel, cell-based, JC-1 fluorescence, 24 h, 100 nL compound (AID 1170); conditions: higher = more signal
[10] = A549 lung cancer cell viability effects, profiling panel, resazurin fluorescence, 24 h, PK04 Diversity Set (AID 1171); conditions: higher = more signal, called active from +8 up or from −8 down
Note: test concentration not given here.

SMILES	z-score [1]	z-score [2]	z-score [3]	z-score [4]	z-score [5]	z-score [6]	z-score [7]	z-score [8]	z-score [9]	z-score [10]
[N-]=[N+]=Nc1ccccc1C[C@@]1(C(=O)NCCN2CCOCC2)N=C(c2ccc(OCCCO)cc2)O[C@@H]1c1ccccc1N=[N+]=[N-]	-1.96	0.205	-2.04	-2.94	-3.31	-0.112	-0.29 (inactive)	-1.26	-1.27	-1 (inactive)
COc1ccc([Si](C)(C)[C@@H]2[C@@H](CCO)O[C@]3(C(=O)N(Cc4ccccc4)c4ccc(NC(=O)[C@H](C)O)cc43)[C@H]2C)cc1	-2.21	0.641	-4.61	-2.62	-4.3	-2.7	-0.241 (inactive)	-0.972	-2.15	-3.3 (inactive)
CCOC(=O)C[C@H]1[C@H](OC(=O)c2cc3ccccc3oc2=O)[C@@H](NC(=O)CC(C)C)c2cc(OCCCO)ccc2N1C(=O)c1ccc2ccccc2n1	-0.326	-0.166	0.311	-0.18	0.156	-0.858	-0.415 (inactive)	-0.272	-0.692	-0.103 (inactive)
C=C[C@H]1C(C(=O)OCC)=CC[C@@H](c2ccccc2)N1S(=O)(=O)c1ccc(C)cc1	-0.438	-1.05	-0.708	-0.465	-1.46	5.08	-0.517 (inactive)	-0.309	-1.21	0.69 (inactive)
CN(C)c1ccc(C(O)C2C=CC3C(=O)NC(=O)C3N2Nc2ccccn2)cc1 (stereo not given)	-0.8	-0.358	-0.331	-0.286	-0.333	-1.21	-0.339 (inactive)	-0.492	0.468	-0.348 (inactive)
COCCOC(=O)N1C(=O)[C@@]2(c3cc(C#CC4(O)CCCCCC4)ccc31)[C@H](c1ccc(O)cc1)N1[C@H](c3ccccc3)[C@H](c3ccccc3)OC(=O)[C@H]1[C@@H]2C(=O)N1CCN(c2ncccn2)CC1	-0.98	0.284	0.278	-1.61	-1.16	-0.81	-0.912 (inactive)	-0.406	-0.091	0.435 (inactive)
CCCN1C(=O)[C@]2(Cc3ccccc31)N=C(c1ccc(OCCCO)cc1)O[C@@H]2c1ccccc1	-1.29	1.07	-1.46	-1.6	-4.4	-0.29	-0.906 (inactive)	-1.17	0.278	-1.6 (inactive)
CC(C)=C1C(=O)C(c2ccccc2)=C2CN3C(=O)N(CCc4ccccc4)C(=O)[C@]3(Cc3ccc(C(F)(F)F)cc3)[C@H]21	0.549	0.66	-0.232	-1.14	-1.16	-1.5	-0.876 (inactive)	-0.699	-0.746	-0.327 (inactive)
COc1cc(C(O)C2C=CC3C(=O)N(C)C(=O)C3N2Nc2ccccc2)cc(OC)c1OC (stereo not given)	0.212	0.555	-0.0987	0.0355	0.438	-0.349	-0.604 (inactive)	0.221	-0.471	0.144 (inactive)
C=CC[C@@H](OC(=O)Nc1ccc(SC)cc1)c1ccc(O)c(F)c1	1.12	-0.475	-0.889	-2.14	-1.75	-2.43	4.4 (inactive)	-0.343	-1.04	-0.68 (inactive)
COc1cccc(C)c1NC(=O)O[C@H]1[C@H](OC(=O)Nc2ccccc2-c2ccccc2)[C@H](OC(=O)Nc2ccccc2-c2ccccc2)[C@@H](OC)O[C@@H]1CO	-0.889	0.328	0.56	-0.632	-2.77	-0.214	1.33 (inactive)	0.198	0.143	-1.11 (inactive)
COCCOC(=O)N1C(=O)[C@@]2(c3cc(C#CCC(C(=O)OC)C(=O)OC)ccc31)[C@H](c1ccc(OCCO)cc1)N1[C@H](c3ccccc3)[C@H](c3ccccc3)OC(=O)[C@H]1[C@@H]2C(=O)N1CCc2cc(OC)c(OC)cc2C1	1.05	-0.0617	0.0859	-1.04	-0.467	0.363	1.37 (inactive)	-0.262	-1.21	0.0243 (inactive)
CC(C)C[C@@H]1NC(=O)[C@@H]2C[C@H](C(=O)NCCCCCCN)[C@H](c3cccc(OCCO)c3)N2C1=O	-0.038	0.971	-0.822	0.206	-0.703	-0.39	0.433 (inactive)	-0.84	0.519	-0.862 (inactive)
O=C(Cc1ccccc1)[C@H]1C2C=CCCC(c3ccccc3)=C2CN1Cc1ccccc1 (stereo not given in full)	0.128	0.169	0.436	0.743	0.602	0.655	0.122 (inactive)	-0.196	0.584	0.807 (inactive)
COc1cccc(C)c1NC(=O)O[C@H]1[C@H](OC(=O)Nc2ccc3c(c2)OCO3)[C@@H](OC(=O)Nc2ccc3c(c2)OCO3)[C@@H](OC)O[C@@H]1CO	-0.551	-0.271	-1.28	-2.27	-0.815	-0.445	0.925 (inactive)	-0.863	-0.0492	-0.315 (inactive)
